HPGD inh: inhibitors of human 15-hydroxyprostaglandin dehydrogenase (HPGD); Potency, µM, hits mostly inhibitors; purified HPGD, NADH fluorescence kinetic, PGE2 substrate; hit rate 4.3% among 150,000
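20 nM HPGD preincubated 15 min at room temperature with compound in 50 mM Tris-HCl pH 8, 0.01% Tween 20. Started with 1 mM NAD+ and 30 uM prostaglandin E2; NADH fluorescence (360/450 nm) read 5 times over 30-s intervals, last minus first.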
PNC assembly inh: inhibitors of perinucleolar compartment assembly. AID 2417. PC3M PTB-GFP, PNC prevalence imaging, 16 h; active compounds read low. hit rate 3.1% among 140,000. activity change (PNC), negative = inhibition, % at 10 µM;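 active = readout at or below -70, meaning at least 70% loss of cells showing the perinucleolar compartment, a nuclear body marking cancer cells; inconclusive = readout between -30 and a set limit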
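Compounds are pinned in duplicate onto adhered PC3M cells stably expressing GFP-tagged PTB and incubated 16 h at 37 C. Cells are then fixed, nuclei stained with Hoechst, and PNC-positive cells counted.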
ALDH1A1 inh: inhibitors of human aldehyde dehydrogenase 1A1. P00352. Purified ALDH1A1, NADH fluorescence, propionaldehyde substrate. Potency, µM (series often up to 75.3 µM), actives largely listed as inhibitors. hit rate 7.3% among 220,000
Target sequence (P00352 whole entry, looked up): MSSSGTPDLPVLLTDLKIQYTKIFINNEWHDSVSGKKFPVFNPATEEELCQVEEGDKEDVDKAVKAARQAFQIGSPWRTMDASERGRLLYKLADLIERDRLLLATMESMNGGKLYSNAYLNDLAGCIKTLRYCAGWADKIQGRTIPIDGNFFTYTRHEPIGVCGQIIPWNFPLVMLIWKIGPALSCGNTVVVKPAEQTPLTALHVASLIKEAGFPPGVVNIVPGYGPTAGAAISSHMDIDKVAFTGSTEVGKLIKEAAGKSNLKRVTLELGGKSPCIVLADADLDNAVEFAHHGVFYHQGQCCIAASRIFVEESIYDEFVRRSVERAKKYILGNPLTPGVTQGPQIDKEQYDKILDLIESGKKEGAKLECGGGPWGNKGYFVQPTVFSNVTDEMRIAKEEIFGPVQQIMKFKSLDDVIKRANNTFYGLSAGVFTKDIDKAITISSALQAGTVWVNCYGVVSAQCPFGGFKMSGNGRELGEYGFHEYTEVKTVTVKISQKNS
Numbers stand for hits; n = inactive; u = inconclusive; x = no result given; [ ] = dose if it differs, or a comment. Most compounds without a hit are left out; they make up all but 11% or so of the library. Unless noted, calls follow the shape of the dose curve; as a rule, active = well fitted inhibition curve with a large enough effect (not every such curve was filed as active); inconclusive = small, poorly fitted or top-dose-only effect, or another doubt; inactive = no such curve, though single readings can be large or run the other way.

SMILES	HPGD inh	PNC assembly inh	ALDH1A1 inh
O=C(CSc1nnc(-c2ccco2)n1Cc1ccccc1)NCc1ccccc1	n	n	n
COc1ccc(C(=O)N2CCC3(CCCN(CC(C)C)C3)CC2)cc1	n	x	n
CCOC(=O)c1sc(NC(=O)c2cc3c(C)nn(-c4ccccc4)c3s2)nc1C	n	u	n
O=C(CCl)Nc1cccn2ncnc12	n	n	3.2µM
CCSC1=NSC2=NC(=O)/C(=C\c3coc4ccccc4c3=O)C(=N)N12	28.2µM	u	u
O=C(COC(=O)CCc1ccccc1)Nc1cc(S(=O)(=O)N2CCOCC2)ccc1N1CCCC1	x	x	n
CC(=O)OC[C@@H]1O[C@@H](O/N=C2/C[C@@H](O)[C@@H](O)[C@@H]3[C@@H]4C(=O)N(C(C)(C)C)C(=O)[C@H]4CC[C@@H]23)[C@H](OC(C)=O)[C@H](OC(C)=O)[C@@H]1OC(C)=O	x	x	n[13.5 µM]
CC(C)[C@H](Nc1ccc(S(=O)(=O)N2CCOCC2)cc1[N+](=O)[O-])C(=O)OCC(N)=O	n	n	18µM
CC(C)=CCc1c2c(c3occ(-c4ccc(O)cc4)c(=O)c3c1O)C=CC(C)(C)O2	n	x	25.1µM
COc1ccc(Oc2ncc3ncc(=O)n(C)c3n2)cc1	x	x	n
COc1ccc(-n2c(SCC(=O)NCc3ccco3)nc3c([nH]c4ccccc43)c2=O)cc1	n	-108	n
CCC(C)(C)NC(=O)C(c1cccn1C)N(C(=O)Cn1nnc2ccccc21)c1ccc(OC)cc1OC (centres undefined)	n	n	11µM
CNc1ncncc1-c1c(C)noc1C	x	x	n
O=C(CN1CCCC1)N1CCCc2c1c(=O)oc1ccc(OCc3ccccc3)cc21	u	n	u
CC(C)OC(=O)c1sc2nc(-c3ccccc3)ccc2c1N	u	-100.0	u
CCO[C@@H]1OC(C(=O)NCc2nc3ccccc3[nH]2)=C[C@H](c2ccc(C(F)(F)F)cc2)[C@H]1CCCO	x	x	n
S=C(c1ccc2c(c1)OCO2)N1CCCCC1	n	n	n
O=C(NCCn1cccc1)c1cccc2ccccc12	31.6µM	n	n
O=C(CCN1C(=O)C2C3C=CC(C3)C2C1=O)N1CCN(c2ccc(F)cc2)CC1 (centres undefined)	n	n	u
COCCCNC(=O)CN(c1ccc(Cl)c(Cl)c1)S(C)(=O)=O	n	u	n
CCOc1ccc(S(=O)(=O)Nc2ccc(O)c(Sc3ncn[nH]3)c2)cc1	n	n	n
Fc1cccc(F)c1CSc1nc2ccccc2[nH]1	n	n	n
Cc1oc2cc(O)cc(C)c2c(=O)c1-c1cnn(-c2ccccc2)c1	u	-115.3	u
COCCn1c(SCC(=O)c2ccc(F)cc2)nnc1C(C)C	n	u	13µM
COC(=O)c1c(NC(C)=O)sc2c1CCCC2	n	n	25µM
SMILES	HPGD inh	PNC assembly inh	ALDH1A1 inh
O=C(Nc1cccc(Cl)c1)/C(=C\c1cccnc1)NC(=O)c1ccco1	x	x	n
COc1ccc(OCC(=O)c2c[nH]c3ccccc23)cc1	x	x	n
O=C(Cn1c(=O)n(Cc2ccco2)c(=O)c2cc(Cl)ccc21)NCC1CCCO1 (centres undefined)	n	u	25µM
COc1ccccc1/C=C/C=N/n1c(-c2cc(C)[nH]n2)n[nH]c1=S	14.1µM	n	u
N#Cc1c(/N=C/c2ccc(Br)s2)sc2c1CCC2	n	-100.0	u
CC1(C)CC(=O)C2=C(C1)N(c1ccc(F)cc1)C(N)=C(C#N)C2c1cccs1 (centres undefined)	n	n	n
COc1ccc(N2C(=O)C(Cl)=C(Nc3ccc(OC)cc3OC)C2=O)cc1	x	x	n
CC(NC(=O)C1CCCN(C(=O)N(C)C)C1)c1ccccc1 (centres undefined)	n	n	n
Cc1cc(N2CCC(N(C)C3CCCC3)CC2)nc2cc(O)ccc12	u	n	u
CCC(c1nnnn1C(C)C)N1CCN(C2CCCC2)CC1 (centres undefined)	x	n	n
COC(=O)CN1C(=O)C2(C(C#N)=C(N)Oc3cc(C)oc(=O)c32)c2ccccc21 (centres undefined)	n	n	6.3µM
O=C(NCCCN1CCOCC1)c1cccs1	n	n	n
Brc1cccc(-c2nnc3n2CCCCC3)c1	6.31µM	n	n
O=C(Nc1nc(-c2cccs2)cs1)c1cccc(S(=O)(=O)N2CCCCC2)c1	n	n	n
CCCC(=O)NCCCc1nc2ccccc2[nH]1	n	u	n
CCCCc1ccc(NC(=S)Nc2ccc(Cl)c(S(=O)(=O)N(C)C)c2)cc1	n	-119	u
CCc1nc(NCCN2CCOCC2)c2oc3ccccc3c2n1	n	u	0.891µM
CCOC(=O)Cc1csc(NC(=O)C(CC(C)C)NC(=O)C2CCCCC2)n1 (centres undefined)	x	x	n
Cc1cccc(Oc2nc(-c3cccc([N+](=O)[O-])c3)nc3ccccc23)c1C	n	n	n
COc1ccc2[nH]c(=O)c(CN(Cc3ccc(C)cc3)Cc3nnnn3CC3CCCO3)cc2c1 (centres undefined)	u	n	u
CC(=O)N(Cc1cc(=O)[nH]c2ccccc12)c1ccccc1	n	n	n
Cc1nn(CCC#N)c(N)c1C1(O)C(=O)Nc2c(Cl)cc(Cl)cc21 (centres undefined)	x	x	4µM
C=CCn1c(SCC(=O)c2cc(C)n(C(C)COC)c2C)nc2sc(C)c(C)c2c1=O (centres undefined)	n	u	n
CCOC(=O)CN1C(=O)C(=O)c2cccc(C)c21	n	u	0.025µM
CCCCNC(=O)CNC(=S)N(Cc1ccc(C)cc1)Cc1ccco1	x	x	32µM
SMILES	HPGD inh	PNC assembly inh	ALDH1A1 inh
O=C(CCN1C(=O)C2(OCCO2)c2ccccc21)c1ccccc1	n	n	n
Cc1cc(C)c(S(=O)(=O)N2CCC(C(=O)NCc3ccco3)CC2)c(C)c1	n	n	n
CC/C(=N\Nc1ccccc1[N+](=O)[O-])c1ccc(O)cc1	x	x	n
CC(C)CNS(=O)(=O)c1ccc(CCC(=O)N2CCCC2)cc1	x	x	n
CCC(CC)c1nnc(NC(=O)c2ccc(N3CCCCC3)c([N+](=O)[O-])c2)s1	n	u	0.79µM
C/C(CCN1CCc2nc(-c3ccccc3)c(-c3ccccc3)cc2C1)=N\OC[C@@H](O)COCc1ccco1	x	x	n[13.5 µM]
CC(C)CC(NC(N)=O)C(=O)Nc1ccc(Oc2ccccc2)cc1 (centres undefined)	x	x	n
CC(=O)c1cccc(NC(=S)NC(=O)c2cccc(C)c2)c1	22µM	n	u
COc1ccc(N(C(=O)Cc2cccs2)C(C(=O)NC2CCCCC2)c2cccn2C)cc1OC (centres undefined)	n	-116	n
COC(=O)/C=C1/SC(=NC(=O)c2ccc(F)cc2)NC1=O	x	x	n
N#CCC(=O)NCCCc1ccccc1	n	n	n
CC(O)COC(C)(C)C (centres undefined)	n	x	n
COc1ccc(-n2c(-c3ccc(C)cc3)n[nH]c2=S)cc1	u	n	n
CCOC(=O)c1cc(C)n(-c2c(C)n(C)n(-c3ccccc3)c2=O)c1C	n	n	n
CCOC(=O)c1cc2nc(-c3ccco3)cc(C(F)(F)F)n2n1	u	n	u
Cc1occc1-c1nnc(SCC(=O)N2CCN(c3ccccc3F)CC2)n1C	n	n	u
C[C@H](N)C(=O)O	n	x	n
CCOc1cc(N2CCOCC2)c(OCC)cc1NC(=O)COc1ccc2ccc(=O)oc2c1	n	n	n
Cc1onc(-c2c(Cl)cccc2Cl)c1C(=O)Nc1ccc2c(c1)OCCO2	n	n	n
COc1ccc(NC(=O)C(=O)N/N=C/c2cc(C)n(-c3cccc(Cl)c3Cl)c2C)c(OC)c1	u	n	32µM
O=C(CSc1nnc(-c2cccs2)n1CC1CCCO1)N1CCCC1 (centres undefined)	x	x	n
[O-][n+]1onc2c3cc(-c4ccccc4)nnc3ccc21	n	n	n
O=C(c1ccccn1)c1cc2ccccc2n1S(=O)(=O)c1ccccc1	n	n	u

Compound activity: PubChem BioAssay, National Center for Advancing Translational Sciences (NCATS)
